The full list was thinned out, with the strongest signals kept by preference.
Assays:
Experiment in all cases: glycan array binding signal (z-score within array); higher = stronger binding
Settings in all cases: glycan notation: IUPAC condensed, linker removed
[1] = target: Fuc(a1-2)Gal(b1-3)GlcNAc(b1-3)[Gal(b1-4)GlcNAc(b1-6)]Gal(b1-4)Glc
Method in brief: (§1)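 The binding signal is a Z-score computed within each array. Data were drawn from 3228 arrays in the Consortium for Functional Glycomics database, restricted to those with a known protein sequence. Scores were averaged over arrays of the same protein sequence at different concentrations or buffers, and over linkers, and negative values can be taken as non-binding.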

[2] = target: Fuc(a1-2)Gal(b1-3)GlcNAc(b1-3)[Neu5Ac(a2-6)Gal(b1-4)GlcNAc(b1-6)]Gal(b1-4)Glc
Method in brief: as §1

Fuc(a1-2)Gal(b1-4)Glc = target: Fuc(a1-2)Gal(b1-4)Glc
Method in brief: as §1

[3] = target: Fuc(a1-2)Gal(b1-4)GlcNAc6S
Method in brief: as §1

[4] = target: Fuc(a1-2)[Gal(a1-3)]Gal(b1-4)GlcNAc(b1-3)[Fuc(a1-2)[Gal(a1-3)]Gal(b1-4)GlcNAc(b1-6)]GalNAc
Method in brief: as §1

[5] = target: Fuc(a1-2)[Gal(a1-3)]Gal(b1-4)[Fuc(a1-3)]GlcNAc
Method in brief: as §1

[6] = target: Fuc(a1-2)[GalNAc(a1-4)]Gal(b1-4)GlcNAc
Method in brief: as §1

Fuc(a1-4)GlcNAc = target: Fuc(a1-4)GlcNAc
Method in brief: as §1

Gal(b1-3)Gal = target: Gal(b1-3)Gal
Method in brief: as §1

[7] = target: Gal(b1-3)GlcNAc(b1-3)Gal(b1-4)GlcNAc(b1-2)Man(a1-3)[Gal(b1-3)GlcNAc(b1-3)Gal(b1-4)GlcNAc(b1-2)Man(a1-6)]Man(b1-4)GlcNAc(b1-4)GlcNAc
Method in brief: as §1

[8] = target: Gal(b1-3)GlcNAc(b1-3)Gal(b1-4)GlcNAc(b1-2)[Gal(b1-3)GlcNAc(b1-3)Gal(b1-4)GlcNAc(b1-6)]Man(a1-6)[Gal(b1-3)GlcNAc(b1-3)Gal(b1-4)GlcNAc(b1-2)Man(a1-3)]Man(b1-4)GlcNAc(b1-4)[Fuc(a1-6)]GlcNAc
Method in brief: as §1

[9] = target: Gal(b1-3)[Fuc(a1-4)]GlcNAc
Method in brief: as §1

Gal(b1-4)Glc6S = target: Gal(b1-4)Glc6S
Method in brief: as §1

[10] = target: Gal(b1-4)GlcNAc(b1-2)[Gal(b1-4)GlcNAc(b1-4)]Man(a1-3)[Gal(b1-4)GlcNAc(b1-2)Man(a1-6)]Man(b1-4)GlcNAc(b1-4)GlcNAc
Method in brief: as §1

[11] = target: Gal(b1-4)GlcNAc(b1-2)[Gal(b1-4)GlcNAc(b1-4)]Man(a1-3)[GlcNAc(b1-4)][Gal(b1-4)GlcNAc(b1-2)[Gal(b1-4)GlcNAc(b1-6)]Man(a1-6)]Man(b1-4)GlcNAc(b1-4)GlcNAc
Method in brief: as §1

[12] = target: Gal(b1-4)GlcNAc(b1-3)Gal(b1-4)GlcNAc(b1-3)Gal(b1-4)GlcNAc(b1-2)Man(a1-3)[Gal(b1-4)GlcNAc(b1-3)Gal(b1-4)GlcNAc(b1-3)Gal(b1-4)GlcNAc(b1-2)Man(a1-6)]Man(b1-4)GlcNAc(b1-4)[Fuc(a1-6)]GlcNAc
Method in brief: as §1

[13] = target: Gal(b1-4)GlcNAc(b1-3)GalNAc
Method in brief: as §1

[14] = target: Gal(b1-4)GlcNAc(b1-3)[Fuc(a1-3)GlcNAc(b1-6)]Gal(b1-4)Glc
Method in brief: as §1

[15] = target: GlcNAc(b1-3)Gal(b1-4)GlcNAc(b1-3)[GlcNAc(b1-3)Gal(b1-4)GlcNAc(b1-3)]GalNAc
Method in brief: as §1

[16] = target: GlcNAc(b1-3)Gal(b1-4)GlcNAc(b1-6)[Gal(b1-3)]GalNAc
Method in brief: as §1

[17] = target: GlcNAc(b1-3)[GlcNAc(b1-4)][GlcNAc(b1-6)]GlcNAc
Method in brief: as §1

[18] = target: GlcNAc(b1-4)[GlcNAc(b1-6)]GalNAc
Method in brief: as §1

[19] = target: Kdn(a2-3)Gal(b1-4)[Fuc(a1-3)]GlcNAc
Method in brief: as §1

[20] = target: Man(a1-2)Man(a1-2)Man(a1-3)Man
Method in brief: as §1

[21] = target: Man(a1-2)Man(a1-2)Man(a1-6)[Man(a1-3)]Man
Method in brief: as §1

Man(a1-2)Man(a1-3)Man = target: Man(a1-2)Man(a1-3)Man
Method in brief: as §1

[22] = target: Man(a1-2)Man(a1-3)[Man(a1-2)Man(a1-6)]Man
Method in brief: as §1

[23] = target: Man(a1-2)Man(a1-3)[Man(a1-2)Man(a1-6)]Man(a1-6)[Man(a1-2)Man(a1-2)Man(a1-3)]Man
Method in brief: as §1

[24] = target: Man(a1-2)Man(a1-6)[Man(a1-3)]Man(a1-6)[Man(a1-2)Man(a1-2)Man(a1-3)]Man
Method in brief: as §1

[25] = target: Man(a1-2)Man(a1-6)[Man(a1-3)]Man(a1-6)[Man(a1-2)Man(a1-2)Man(a1-3)]Man(b1-4)GlcNAc(b1-4)GlcNAc
Method in brief: as §1

[26] = target: Man(a1-3)[Man(a1-6)]Man(a1-6)[Man(a1-2)Man(a1-3)]Man(b1-4)GlcNAc(b1-4)GlcNAc
Method in brief: as §1

[27] = target: Neu5Ac(a2-3)Gal(b1-3)GalNAc
Method in brief: as §1

[28] = target: Neu5Ac(a2-3)Gal(b1-3)[Fuc(a1-4)]GlcNAc
Method in brief: as §1

[29] = target: Neu5Ac(a2-3)Gal(b1-3)[GlcNAc(b1-6)]GalNAc
Method in brief: as §1

[30] = target: Neu5Ac(a2-3)Gal(b1-3)]Neu5Ac(a2-3)Gal(b1-4)]GlcNAc
Method in brief: as §1

[31] = target: Neu5Ac(a2-3)Gal(b1-4)GlcNAc(b1-2)Man(a1-3)[GlcNAc(b1-4)][Neu5Ac(a2-3)Gal(b1-4)GlcNAc(b1-2)Man(a1-6)]Man(b1-4)GlcNAc(b1-4)GlcNAc
Method in brief: as §1

[32] = target: Neu5Ac(a2-3)Gal6S(b1-4)[Fuc(a1-3)]GlcNAc
Method in brief: as §1

Neu5Ac(a2-6)GalNAc = target: Neu5Ac(a2-6)GalNAc
Method in brief: as §1

[33] = target: Neu5Ac(a2-6)GalNAc(b1-4)GlcNAc
Method in brief: as §1

[34] = target: Neu5Ac(a2-8)Neu5Ac(a2-3)[GalNAc(b1-4)]Gal(b1-4)Glc
Method in brief: as §1

[35] = target: Neu5Ac(a2-8)Neu5Gc(a2-3)Gal(b1-4)GlcNAc
Method in brief: as §1

[36] = target: Neu5Gc(a2-8)Neu5Gc(a2-3)Gal(b1-4)GlcNAc(b1-3)Gal(b1-4)GlcNAc
Method in brief: as §1

B1: Dectin2 (Homo sapiens), Q6EIG7 (protein)
chain: MMQEQQPQSTEKRGWLSLRLWSVAGISIALLSACFIVSCVVTYHFTYGETGKRLSELHSYHSSLTCFSEGTKVPAWGCCPASWKSFGSSCYFISSEEKVWSKSEQNCVEMGAHLVVFNTEAEQNFIVQQLNESFSYFLGLSDPQGNNNWQWIDKTPYEKNVRFWHLGEPNHSAEQCASIVFWKPTGWGWNDVICETRRNSICEMNKIYL
- glycan array binding signal (z-score) [1]: -0.199
- glycan array binding signal (z-score) [2]: -0.182
- glycan array binding signal (z-score) (Fuc(a1-2)Gal(b1-4)Glc): -0.165
- glycan array binding signal (z-score) [3]: 0.311
- glycan array binding signal (z-score) [4]: -0.136
- glycan array binding signal (z-score) [5]: -0.1
- glycan array binding signal (z-score) [6]: -0.122
- glycan array binding signal (z-score) (Fuc(a1-4)GlcNAc): -0.102
- glycan array binding signal (z-score) (Gal(b1-3)Gal): -0.111
- glycan array binding signal (z-score) [7]: 0.015
- glycan array binding signal (z-score) [8]: 1.31
- glycan array binding signal (z-score) [9]: -0.15
- glycan array binding signal (z-score) (Gal(b1-4)Glc6S): -0.188
- glycan array binding signal (z-score) [10]: 0.09
- glycan array binding signal (z-score) [11]: -0.17
- glycan array binding signal (z-score) [12]: -0.086
- glycan array binding signal (z-score) [13]: -0.186
- glycan array binding signal (z-score) [14]: -0.161
- glycan array binding signal (z-score) [15]: -0.182
- glycan array binding signal (z-score) [16]: -0.196
- glycan array binding signal (z-score) [17]: 1.3
- glycan array binding signal (z-score) [18]: 1.29
- glycan array binding signal (z-score) [19]: -0.14
- glycan array binding signal (z-score) [20]: 10.3
- glycan array binding signal (z-score) [21]: 13.5
- glycan array binding signal (z-score) (Man(a1-2)Man(a1-3)Man): 4.35
- glycan array binding signal (z-score) [22]: 7.43
- glycan array binding signal (z-score) [23]: 13.9
- glycan array binding signal (z-score) [24]: 3.05
- glycan array binding signal (z-score) [25]: 1.38
- glycan array binding signal (z-score) [26]: 1.16
- glycan array binding signal (z-score) [27]: 0.09
- glycan array binding signal (z-score) [28]: -0.165
- glycan array binding signal (z-score) [29]: -0.193
- glycan array binding signal (z-score) [30]: -0.206
- glycan array binding signal (z-score) [31]: -0.193
- glycan array binding signal (z-score) [32]: -0.193
- glycan array binding signal (z-score) (Neu5Ac(a2-6)GalNAc): -0.176
- glycan array binding signal (z-score) [33]: -0.192
- glycan array binding signal (z-score) [34]: -0.177
- glycan array binding signal (z-score) [35]: -0.21
- glycan array binding signal (z-score) [36]: -0.206

Source: the supplement of paper PMC8728848
